We go through 14 compounds from PubChem BioAssay (NCATS).

Test [1] can be described thus: qHTS assay for small molecule disruptors of the mitochondrial membrane potential - 1 hr assay (AID 651754; calls by dose curve; also: nearly all actives have a fitted effect of over 35% in size; also: potency is read from the fitted curve at half-maximal effect). In short, it runs like this: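 HepG2, 2,000 cells/well, overnight attachment; cpd or DMSO 1 hr, 37C/5% CO2; Mito-MPS dye 30 min, 37C; fluorescence monomer (490/535) and aggregate (540/590).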
The nature of test [2]: qHTS assay for small molecule disruptors of the mitochondrial membrane potential - 5 hr assay (AID 651755; calls by dose curve; also: % is scaled to controls: 0 for no effect and ±100 for the full control effect; nearly all actives have a fitted effect of over 40% in size). A digest of the protocol: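 HepG2 cells, attached overnight at 37C, were exposed to compound or DMSO for 5 hr at 37C, 5% CO2. Mito-MPS dye was then added for 30 min, and fluorescence read at 490/535 nm (monomers) and 540/590 nm (aggregates).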
The target of test [3] is Tumor necrosis factor (Homo sapiens) (UniProt P01375). The test can be described thus: qHTS assay to identify small molecules that stimulate Tumor Necrosis Factor-alpha (TNF-alpha) secretion (AID 651757; active = well fitted curve in the direction sought with a large enough effect in the signal ratio; the % refers to the signal ratio; also: 0% is about no effect). In short, it runs like this:
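Read-out is HTRF, a TR-FRET sandwich of cryptate- and XL665-labeled anti-TNF-alpha antibodies detecting cytokine secreted by THP-1 cells. Cells had been incubated with test compounds at 37 C for 17 hrs beforehand.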

The target of test [4] is Peroxisome proliferator-activated receptor alpha (Homo sapiens) (UniProt Q07869). The test can be described thus: qHTS assay for small molecule agonists of the peroxisome proliferator-activated receptor alpha (PPARalpha) signaling pathway (AID 651778). Also: % of control where 0% means no effect. Particulars: PathHunter PPARalpha complementation, chemiluminescence, 6 h; stronger effect = higher value. In short, it runs like this:
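Cells plated at 2,000/well and held overnight at 37 C, 5% CO2, then compound added by pin tool for 6 hr; after PathHunter detection reagent and 60 min at room temperature, chemiluminescence from enzyme complementation was read.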

The target of test [5] is Nuclear receptor ROR-gamma (Homo sapiens) (UniProt P51449). Briefly: qHTS assay for small molecule antagonists of the retinoid-related orphan receptor gamma (ROR-gamma) signaling pathway (AID 651802).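 Also: luciferase reporter luminescence driven by ROR response element; series mostly up to about 92 µM; % is scaled to controls: 0 for no effect and ±100 for the full control effect; nearly all actives have a fitted effect of over 60% in size.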 A digest of the protocol: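 CHO, TET-inducible ROR + RORE-LUC reporter, 1536-well qHTS. Compound pinned, doxycycline added, 16hr 37C/5% CO2. ONE-Glo, 30 min RT, luminescence; signal drop scored as antagonism.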
A general note: Quantitative high-throughput screening tests each substance at several concentrations.

The nature of test [6]: qHTS assay for small molecule agonists of the antioxidant response element (ARE) signaling pathway measured by Nrf2-dependant transcriptional activity (AID 720636; active = well fitted curve in the direction sought with a large enough effect in the repeat runs; an effect the other way counts as inactive or inconclusive;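 also: HepG2 cells with an ARE-driven luciferase reporter; % of control where 0% means no effect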). In short, it runs like this: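 Nrf2-dependent transcription is measured in ARE-luc HepG2 cells: compound is applied for 16 hr at 37 C after a 6 hr attachment period, and luciferase activity is quantified by luminescence using ONE-Glo.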

The nature of test [7]: qHTS assay for small molecule antagonists of the retinoid-related orphan receptor gamma (ROR-gamma) signaling pathway - cell viability counter screen (AID 720652; active = well fitted curve in the direction sought with a large enough effect in the repeat runs; an effect the other way counts as inactive or inconclusive;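 also: series mostly up to about 92 µM; compound exposure lasted 16 hr before ATP read; % is scaled to controls: 0 for no effect and ±100 for the full control effect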). A digest of the protocol:
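Luminescence from CellTiter-Glo after 30 min at room temperature reported cellular ATP as the cytotoxicity measure. Cells were the CHO reporter line with doxycycline-induced ROR-gamma expression, exposed to compound for 16 hr at 37 C.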

A short description of test [8]: qHTS assay for small molecule agonists of the antioxidant response element (ARE) signaling pathway measured by Nrf2-dependant transcriptional activity - cell viability counter screen (AID 720653; active = well fitted curve in the direction sought with a large enough effect in the repeat runs; an effect the other way counts as inactive or inconclusive; also: % is scaled to controls: 0 for no effect and ±100 for the full control effect). Particulars: ARE-bla HepG2 viability, CellTiter-Glo ATP luminescence, 16 h; stronger effect = lower value. A digest of the protocol: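 ARE-bla HepG2 cells (2,000/well) rested 5 hrs at 37C/5% CO2, then exposed to compounds in DMSO for 16 hrs. Viability was read in the same wells as intracellular ATP by luminescence, 30 min at room temperature after reagent addition.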

Test [9] is described as follows: qHTS assay for cell viability of HEK293 cells (AID 743288). Also: % is scaled to controls: 0 for no effect and ±100 for the full control effect; nearly all actives have a fitted effect of over 50% in size. Particulars: ATP luminescence (CellTiter-Glo), 18 h, stronger effect = lower value. A digest of the protocol: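 Environmental chemicals tested in qHTS format against parental HEK293 cells; 18 h treatment, 37 C; read-out ATP luminescence (CellTiter-Glo), 30 min RT development.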
The nature of test [10]: qHTS assay for cell viability of the p53RE-bla HCT-116 cell line (AID 743292). Also: % is scaled to controls: 0 for no effect and ±100 for the full control effect; nearly all actives have a fitted effect of over 55% in size. A digest of the protocol: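 ATP-based luminescence, 16 h compound exposure at 37 C, p53RE-bla HCT-116 cells at 4,000/well.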
The target in test [11] is Nuclear receptor subfamily 1 group I member 2 (Rattus norvegicus) (UniProt Q9R1A7). The test can be described thus: qHTS assay for small molecule activators of the rat pregnane X receptor (rPXR) signaling pathway (AID 651751; call rule not given here; also: 0% is about no effect). Particulars: rPXR reporter cells, luciferase (One-Glo), 24 h.
Test [12] can be described thus: qHTS assay for small molecule activators of the human pregnane X receptor (PXR) signaling pathway (AID 720659; call rule not given here; also: 0% is about no effect).
The nature of test [13]: qHTS assay for environmental chemicals that activate the Aryl hydrocarbon Receptor (AhR) signaling pathway (AID 651777). Also: % of control where 0% means no effect; nearly all actives have a fitted effect of over 15% in size. Particulars: 1A2-DRE human hepatoma cells, luciferase, 24 h; activation: stronger effect = higher value. A digest of the protocol:
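Reporter gene assay: hepatoma cells with DRE/CYP1A2-luciferase, 24 hr compound incubation at 37 C, 5% CO2, luminescence after One-Glo (30 min, RT).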

Test [14] in a line: qHTS assay to identify small molecules that stimulate interleukin-8 (IL-8) secretion (AID 651758; active = well fitted activation curve with a large enough effect in the signal ratio; the % refers to the signal ratio; also: 0% is about no effect). A digest of the protocol: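 THP-1, 2000 cells/well; cpd 16 h, 37 C; add cryptate + XL665 anti-IL-8 Abs; RT 1-3 h; TR-FRET read.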

“And” between values parts separate entries of the source, which are not always exact repeats. Equal entries are not always repeated. A number with no mark means an inactive call. Results filed as inconclusive are left out. The source made the active and inactive calls. Unless noted, calls follow the shape of the dose curve; as a rule, active = well fitted curve in the direction sought with a large enough effect; inconclusive = small, poorly fitted or top-dose-only effect, or another doubt; inactive = no such curve, though single readings can be large; an effect the other way counts as inactive or inconclusive.

Sequence of Tumor necrosis factor (Homo sapiens) (P01375 whole entry, looked up): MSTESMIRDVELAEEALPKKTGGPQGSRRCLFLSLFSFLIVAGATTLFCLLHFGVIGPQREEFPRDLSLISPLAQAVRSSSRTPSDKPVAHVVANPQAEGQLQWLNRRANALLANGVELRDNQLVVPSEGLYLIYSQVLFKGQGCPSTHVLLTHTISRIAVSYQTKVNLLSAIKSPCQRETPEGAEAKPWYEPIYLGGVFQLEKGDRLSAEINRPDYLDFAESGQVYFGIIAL
Sequence of Peroxisome proliferator-activated receptor alpha (Homo sapiens) (Q07869 whole entry, looked up): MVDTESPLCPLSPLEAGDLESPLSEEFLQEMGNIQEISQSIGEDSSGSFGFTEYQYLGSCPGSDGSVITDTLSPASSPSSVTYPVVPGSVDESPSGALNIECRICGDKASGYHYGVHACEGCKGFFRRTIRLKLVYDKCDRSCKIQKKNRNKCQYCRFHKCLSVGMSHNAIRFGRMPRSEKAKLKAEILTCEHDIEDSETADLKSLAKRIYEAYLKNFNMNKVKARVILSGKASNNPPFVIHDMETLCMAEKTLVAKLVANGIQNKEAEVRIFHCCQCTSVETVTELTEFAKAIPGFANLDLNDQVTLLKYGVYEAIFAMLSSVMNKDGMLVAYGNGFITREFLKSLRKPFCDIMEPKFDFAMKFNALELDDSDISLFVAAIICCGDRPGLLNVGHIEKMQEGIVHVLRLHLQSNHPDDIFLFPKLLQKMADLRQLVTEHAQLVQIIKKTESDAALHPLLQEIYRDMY
Sequence of Nuclear receptor subfamily 1 group I member 2 (Rattus norvegicus) (Q9R1A7 whole entry, looked up): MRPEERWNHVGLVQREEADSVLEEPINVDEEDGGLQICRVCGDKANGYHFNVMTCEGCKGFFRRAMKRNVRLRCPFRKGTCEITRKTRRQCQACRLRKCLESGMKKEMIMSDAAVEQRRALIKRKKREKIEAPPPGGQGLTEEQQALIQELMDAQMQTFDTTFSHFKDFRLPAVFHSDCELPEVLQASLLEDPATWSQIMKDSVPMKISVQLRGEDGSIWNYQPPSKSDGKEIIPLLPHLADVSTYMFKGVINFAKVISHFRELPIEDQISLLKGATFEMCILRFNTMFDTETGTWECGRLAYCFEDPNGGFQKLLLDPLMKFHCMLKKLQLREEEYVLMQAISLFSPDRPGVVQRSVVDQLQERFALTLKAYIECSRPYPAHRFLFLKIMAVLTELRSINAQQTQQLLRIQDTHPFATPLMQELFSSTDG
Sequence of Nuclear receptor ROR-gamma (Homo sapiens) (P51449 whole entry, looked up): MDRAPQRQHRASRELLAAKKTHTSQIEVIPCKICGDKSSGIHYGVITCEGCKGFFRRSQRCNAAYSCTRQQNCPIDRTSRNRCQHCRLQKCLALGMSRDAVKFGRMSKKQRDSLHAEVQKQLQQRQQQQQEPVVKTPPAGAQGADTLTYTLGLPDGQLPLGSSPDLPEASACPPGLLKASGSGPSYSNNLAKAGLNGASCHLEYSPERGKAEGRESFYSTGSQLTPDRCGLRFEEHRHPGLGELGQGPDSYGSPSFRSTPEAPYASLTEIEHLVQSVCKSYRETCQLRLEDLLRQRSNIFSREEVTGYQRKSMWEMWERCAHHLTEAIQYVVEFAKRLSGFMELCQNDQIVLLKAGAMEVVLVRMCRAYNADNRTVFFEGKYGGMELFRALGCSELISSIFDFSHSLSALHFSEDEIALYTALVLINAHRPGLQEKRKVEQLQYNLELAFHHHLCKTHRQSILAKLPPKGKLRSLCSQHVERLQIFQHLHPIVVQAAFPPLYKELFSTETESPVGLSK

As for `CN(C)CCCCl`, the Potency entry in [1], in test [2], in test [3], in test [5], in test [7] and in test [10] was “inactive” in each case. Besides, the max response was -1.33% in [4], 19.9% in test [8], 7.77% in [9] and 3.08% in test [11]. Also, the compound was called inactive in test [6] and in test [12].

`Cc1ccc(C)c([N+](=O)[O-])c1`: the Potency entry in test [1], in [2], in test [5], in [7] and in test [10] was “inactive” in each case. Moreover, the activation in test [13] is 0.781%. Further, the max response was -2.55% in test [4], -4.07% in test [8], 4.94% in test [9] and -1.78% in [11]. In addition, the result in test [6] and in test [12] was inactive.

With `CCCCC(CC)C(=O)O` (centres undefined), the Potency entry in [1], in test [2], in test [3], in test [5], in [7] and in test [10] was “inactive” each time. In addition, the max response in [4] is -2.43%; in test [8], -5.11%; in test [9], -7.06%; in test [11], 1.13%. The compound was called inactive in [6] and in [12].

For the compound `CC(C=O)Cc1ccc(C(C)(C)C)cc1` (centres undefined), the Potency result in test [1], in [2], in [3], in test [7] and in [10] was “inactive” each time. In addition, the activation in test [13] was 0.301% and -1.84%. Also, the max response in test [4] is -2% and -1.24%; in test [8], -4.71% and -17.8%; in test [11] it was 2.84% and 3.47%. Also, the call in test [6] and in test [12] was inactive.

With `NC(=O)c1ccccc1[N+](=O)[O-]`, the Potency entry in test [1], in [2], in test [5] and in [7] was “inactive” throughout. For the same compound, in test [13], the activation was -0.127%. Moreover, the max response in [4] is -0.939%; in test [8], -0.414%; in test [9] it was 7.1%; in test [11], -1.43%. The call in test [6] and in test [12] was inactive.

On to `C=CCCC`, for which the Potency entry in test [1], in test [2], in test [3], in [5] and in test [10] was “inactive” throughout. Moreover, the max response in [4] was -5.85%; in test [8] it was 3.55%; in test [9], -5.1%; in test [11], 2.44%. In addition, the compound was classed as inactive in [6] and in [12].

`ClC/C=C/CCl`: the Potency entry in test [1], in test [2], in test [3], in [7] and in test [10] was “inactive” each time. Moreover, the max response in test [4] was 1.16%; in test [8], -6.38%; in [11] it was 5.09%. Moreover, the outcome in [6] and in test [12] was inactive.

`Oc1c(Cl)ccc(Cl)c1Cl`: the Potency entry in test [1], in test [2], in test [14], in [7] and in test [10] was “inactive” throughout. In addition, the activation in test [13] is -0.586%. In addition, the max response is 6.63% in test [4], 0.617% in test [8], 4.44% in test [9] and 0.125% in test [11]. Further, the result in [6] and in test [12] was inactive.

In the case of `CSc1ccc(C=O)cc1`, the Potency result in [1], in test [2], in [5], in test [7] and in test [10] was “inactive” in each case. For the same compound, in [13], the activation was 0.018%. Further, the max response in [4] was -3.7%; in test [8] it was -8.76%; in test [9], 8.71%; in test [11], 9.01%. Also, the call in test [6] and in [12] was inactive.

Regarding `Fc1ccccc1`, the Potency result in test [1], in test [2], in test [3], in test [5], in test [7] and in test [10] was “inactive” each time. Also, the max response is 1.57% in test [4], 8.77% in [8], 9.93% in test [9] and 3.18% in [11]. For the same compound, the compound was called inactive in [6] and in test [12].

In the case of `Nc1ccc([N+](=O)[O-])c(N)c1`, the Potency result in test [3], in test [14], in test [5], in [7] and in [10] was “inactive” each time. Further, the activation in [13] was 1.41%. Further, the max response in test [4] was -0.849%; in [8] it was -4.59%; in test [9], 8.4%; in test [11], 1.18%. Besides, the outcome in test [6] and in test [12] was inactive.

For the compound `COc1cccc2sc(N)nc12`, the Potency result in test [1], in [3], in test [5], in test [7] and in test [10] was “inactive” in each case. For the same compound, the max response in test [4] was -2.03%; in [8], 1.42%; in test [9] it was -3.84%; in [11], 8.89%. Also, the outcome in test [6] and in test [12] was inactive.

Turning to `O=[N+]([O-])c1ccc(NCCO)c(OCCO)c1`, the Potency result in test [1], in test [2], in test [7] and in test [10] was “inactive” each time. Moreover, in test [13], the activation was 0.85%. The max response is -4.01% in test [4], 6.98% in test [8], -2.57% in test [9] and -2.89% in test [11]. Besides, the result in [6] and in [12] was inactive.

`Nc1cccc(N)c1`: the Potency in [1] was 21.1 µM (active). For the same compound, the Potency entry in test [3] and in test [5] was “inactive” each time. In addition, the activation in test [13] was 4.51%. For the same compound, the max response was -0.676% in test [4], -7.64% in test [8], 5.39% in test [9] and 11.3% in test [11]. Besides, the outcome in [6] and in [12] was inactive.
